Test results taken from PubChem BioAssay (NCATS).
Records with an inconclusive call do not appear. Entries that show only a call come without a potency. The source made the active and inactive calls. Calls come from the whole dose curve; as a rule, active = well fitted curve in the direction sought with a large enough effect; inconclusive = small, poorly fitted or top-dose-only effect, or another doubt; inactive = no such curve, though single readings can be large; an effect the other way counts as inactive or inconclusive.

Assays:
[1] = qHTS for Inhibitors of Ubiquitin-specific Protease USP2a Using CHOP2 as the Reporter: Cytotox Assay (AID 652170); note: nearly all actives have a fitted effect of over 70% in size; note: potency is the fitted concentration of half-maximal effect
Summary of the method: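 Cytotoxicity read as ATP luminescence (CellTiter-Glo) after 72 hr compound treatment at 37 deg C. Cells: HCT116, 600/well in DMEM plus 10% FBS. Normalization between DMSO-treated cells and cell-free wells.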

[2] = target: Ubiquitin carboxyl-terminal hydrolase 2 (Homo sapiens) (UniProt O75604); assay: qHTS for Inhibitors of Ubiquitin-specific Protease USP2a Using CHOP2 as the Reporter: K484 Substrate (AID 652173);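 note: cleavage of internally quenched K48 di-ubiquitin substrate measured as rising fluorescence over time; potency is the fitted concentration of half-maximal effect; nearly all actives have a fitted effect of over 70% in size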
Sequence of Ubiquitin carboxyl-terminal hydrolase 2 (Homo sapiens) (O75604 whole entry, looked up): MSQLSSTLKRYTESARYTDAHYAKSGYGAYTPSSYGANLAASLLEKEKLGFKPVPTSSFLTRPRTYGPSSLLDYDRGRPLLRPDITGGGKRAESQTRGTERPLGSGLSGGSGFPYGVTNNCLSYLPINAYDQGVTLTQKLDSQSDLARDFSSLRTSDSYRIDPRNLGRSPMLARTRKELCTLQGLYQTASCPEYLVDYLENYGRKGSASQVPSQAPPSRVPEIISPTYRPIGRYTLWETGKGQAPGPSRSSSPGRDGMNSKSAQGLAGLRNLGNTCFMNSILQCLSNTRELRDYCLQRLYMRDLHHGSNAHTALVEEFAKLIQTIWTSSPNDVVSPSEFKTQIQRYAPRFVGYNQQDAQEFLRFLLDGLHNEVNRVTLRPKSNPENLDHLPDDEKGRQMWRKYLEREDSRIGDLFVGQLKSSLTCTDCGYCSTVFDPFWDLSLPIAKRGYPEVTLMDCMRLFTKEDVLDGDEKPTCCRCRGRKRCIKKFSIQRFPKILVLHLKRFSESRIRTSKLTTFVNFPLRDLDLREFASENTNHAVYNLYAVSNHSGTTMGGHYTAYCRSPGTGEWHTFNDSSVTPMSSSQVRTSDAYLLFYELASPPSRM
Summary of the method: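 Kinetic fluorescence (Ex 525/Em 598) tracked cleavage of an internally quenched K48 di-ubiquitin substrate, added as a 100 nM solution. The enzyme was added as a 5 nM USP2 solution before compound pinning, with no-enzyme controls. Buffer: Tris pH 8, beta-mercaptoethanol, CHAPS.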

[3] = target: Calcium and integrin-binding protein 1 (Homo sapiens) (UniProt Q99828); assay: Primary qHTS for Identification of Calcium Integrin Binding Protein 1 (CIB1) Competitor (AID 1508620);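 note: GST tagged CIB1 binding a fluorescein labelled alphaIIb integrin peptide tracer; top concentration of the series differs between compounds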
Sequence of Calcium and integrin-binding protein 1 (Homo sapiens) (Q99828 whole entry, looked up): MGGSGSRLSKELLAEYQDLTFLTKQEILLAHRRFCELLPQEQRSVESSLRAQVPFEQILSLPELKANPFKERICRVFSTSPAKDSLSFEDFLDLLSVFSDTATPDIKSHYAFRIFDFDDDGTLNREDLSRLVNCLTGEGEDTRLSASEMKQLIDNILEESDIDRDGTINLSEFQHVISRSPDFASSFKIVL
Summary of the method: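 Fluorescence polarization competition: GST-tagged CIB1 (1 uM final) preincubated with compound 15 min at room temperature, then FITC-labelled alphaIIb peptide (100 nM final) added. After 15 min at room temperature, polarization read at Ex 480/Em 540.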

Compound | Potency [1] | Potency [2] | Potency [3]
Cc1ccc(-c2cc(C(=O)Nc3ccc(-n4cncn4)cc3)c3ccccc3n2)cc1C | inactive | 7.69 µM (active) | inactive
Cc1ccc(NS(=O)(=O)c2cccc(C(=O)Nc3nc(-c4ccccc4)cs3)c2)cc1 |  | 3.06 µM (active) | inactive
O=C(Nc1nc(-c2ccccc2)cs1)c1ccccc1Cl |  | 13.7 µM (active) | inactive
O=C(Nc1nc(-c2ccccc2)cs1)c1ccccc1[N+](=O)[O-] |  | 12.2 µM (active) | inactive
Cc1ccc(S(=O)(=O)Nc2cc(C(=O)Nc3nc(-c4ccccc4)cs3)ccc2Cl)cc1 | inactive | 2.17 µM (active) | inactive
Cc1ccc(S(=O)(=O)Nc2ccccc2C(=O)Nc2ccc(-c3ccccc3)nc2)cc1 | 20.9 µM (active) | 4.85 µM (active) | inactive
COc1cc(Cl)ccc1C(=O)Nc1nc(-c2ccccc2)cs1 | inactive | 13.7 µM (active) | inactive
Cc1ccc(C(=O)Nc2ccccc2C(=O)Nc2nc(-c3ccccc3)cs2)cc1 |  | 5.44 µM (active) | inactive
Cc1ccc(S(=O)(=O)Nc2ccccc2C(=O)Nc2ccc(-c3ccccc3)nn2)cc1 |  | 3.85 µM (active) | inactive
Cc1ccc(S(=O)(=O)Nc2ccc(C(=O)Nc3nc(-c4ccc(Cl)cc4)cs3)cc2)cc1 |  | 3.06 µM (active) | inactive
Cc1ccc(S(=O)(=O)Nc2ccccc2C(=O)Nc2ccc(-c3ccccc3)cn2)cc1 |  | 2.17 µM (active) | inactive
COc1cccc(NS(=O)(=O)c2ccc(C)cc2)c1C(=O)Nc1nc(-c2ccccc2)cs1 | inactive | 4.32 µM (active) | inactive
Cc1ccc(S(=O)(=O)Nc2cncc(C(=O)Nc3nc(-c4ccccc4)cs3)c2)cc1 |  | 6.85 µM (active) | inactive
Cc1ccc(-c2cc(C(=O)Nc3ccc(S(=O)(=O)N(C)C)cc3)c3ccccc3n2)cc1C |  | 4.32 µM (active) | inactive
O=C(Nc1nc(-c2ccccc2)cs1)c1ccccc1 | inactive | 24.3 µM (active) | inactive
COc1cc(NS(=O)(=O)c2ccc(C)cc2)cc(C(=O)Nc2nc(-c3ccccc3)cs2)c1 |  | 2.43 µM (active) | inactive
CC(C)(C)C1CCC(C(=O)Nc2ccc(S(=O)(=O)Nc3nccs3)cc2)CC1 (configuration not stated) | inactive | 10.9 µM (active) | inactive
Cc1ccc(C(=O)[C@H]2CC[C@@H](C(=O)Nc3ccc(S(=O)(=O)Nc4nccs4)cc3)C2)cc1C | inactive | 3.85 µM (active) | inactive
Cc1ccc(-c2cc(C(=O)Nc3nc4ccccc4s3)c3ccccc3n2)cc1C | inactive | 21.7 µM (active) | inactive
